# Screening data as filed in PubChem BioAssay.
# Tat export inh: E. coli Tat export inhibitors, primary screen, MC4100, TorA-mCherry reporter, fluorescence, single point. inhibition, % at 10 µM. 340,000 tested, 0.036% active. AID 488895, 2010;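 active = mean replicate inhibition at least 50% and at least half of replicates individually reaching 50%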;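 note: exported cargo escapes ClpAP degradation while cytoplasmic cargo is degraded and loses fluorescence; 0% = median of neutral control wells and 100% = median of NaSCN control wells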
# phage Ecoli inh: growth loss of phage-infected E. coli, primary screen, RecBCD inhibitor project, absorbance, with phage, HTS. inhibition, % at 11.9 µM. 360,000 tested, 0.26% active; in the data active = inhibition above about 11%
# AddAB inh: growth inhibition of E. coli expressing H. pylori AddAB, primary screen, AddAB inhibitor project, absorbance; inhibition, % at 11.9 µM; 330,000 tested, 0.29% active; AID 435030, 2010; in the data active = inhibition above about 12%;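 note: 0% = vehicle wells of infected cells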
# E coli growth-1: E. coli growth inhibition, primary screen, OD600; OD600 absorbance (concentration not given with the values); AID 1053175, 2014; Escherichia coli growth, 23 h; hits give low values; 330,000 tested, 0.21% active;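 active = OD600 absorbance below the run mean of sample wells minus 3.6 SD, in any replicate, cut at about 0.56 in these data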
# E coli growth-2: E. coli V3065 growth inhibition, primary screen, counter-screen for AddAB inhibitor project, absorbance, OD600. 18 h. inhibition, % at 11.9 µM. 330,000 tested, 0.27% active;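 active = inhibition above the campaign's mean inhibition across all tested compounds plus 3 SD, cut at about 9.9% in these data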;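 note: uninfected addAB+ strain grown without phage in ampicillin broth; 0% = DMSO wells and 100% = ciprofloxacin 0.95 µg/ml wells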
# Active calls of the source: *; i = inactive; / = no result shown; ! = not active in a repeat. Hits are enriched below; roughly 0.5% of the tested compounds scored in any of these assays.
SMILES,Tat export inh,phage Ecoli inh,AddAB inh,E coli growth-1,E coli growth-2
Cc1ccc(S(=O)(=O)N2C(c3ccc(Cl)cc3)CC=C(C(=O)O)C2c2ccc(F)cc2)cc1 (stereo not drawn),/,/,/,0.68,/
COC(=O)[C@@]1(Cc2ccc(OC)cc2)C2c3cc(C(=O)N4CCCC4)n(CC(O)CO)c3CC2CN1C(=O)c1ccccc1 (stereo partly drawn),/,/,/,0.644,/
CCC[C@@H](CN1CCC[C@H]1CN1C(N)=NC[C@H]1CC(C)C)N1C[C@@H](Cc2ccccc2)N(CCc2ccc(Cl)c(Cl)c2)C1=N,0.0,0.7,4.5,0.0585*,8.0
CCC(=Cc1ccccc1)c1cccc2[nH]c3c(OC)cccc3c12,/,/,/,0.712,/
O=C(Nc1ccccc1C(=O)NC1CC1)c1ccc([N+](=O)[O-])o1,-2.5,15.7*,/,0.525,/
CN1C(=O)C2C(C3CC3)N3C(=O)CN(Cc4ccccn4)C(=O)[C@@]3(Cc3ccccc3)C2C1=O (stereo partly drawn),/,/,/,0.694,/
Cc1ccc(C(C[N+](=O)[O-])c2c(-c3ccccc3O)[nH][nH]c2=O)cc1 (stereo not drawn),-29.7,5.0,8.1,0.515*,-0.1
NC(=NCCCCCCN=C(N)N=C(N)Nc1ccc(Cl)cc1)N=C(N)Nc1ccc(Cl)cc1,/,/,/,0.0625*,/
CC1c2cccc(O)c2C(O)=C2C(=O)C3(O)C(O)=C(C(N)=O)C(=O)C(N(C)C)C3C(O)C21 (stereo not drawn),/,/,/,0.067*,/
Fc1ccc(NC(=S)Nc2ccc(F)c(Cl)c2)cc1Cl,-9.2,/,1.9,0.495*,0.0
CC(C)C(CO)NC(=O)c1ccc2c3n(nc2c1)-c1ccc(Cl)cc1CO3 (stereo not drawn),/,/,/,0.625,/
Cc1cc(C(=O)NN=Cc2ccc[nH]2)no1,/,/,/,0.63,/
COc1ccc(C=NNC(=O)C2CC2)c(OC)c1OC,/,/,/,0.666,/
CCOc1ccc(NC(=O)Nc2cc(OCC(F)(F)F)cc(OCC(F)(F)F)c2)cc1,7.0,2.0,2.0,0.699,-1.4
c1ccc2c(c1)CCC2=NNc1nc2ccccc2[nH]1,/,/,/,0.464*,/
CO[C@@]12[C@@H]3N[C@@H]3CN1C1=C(C(=O)C(N)=C(C)C1=O)[C@@H]2COC(N)=O,67.3*,8.6,/,/,/
CC(C)c1ccc2c(c1)CCC1C(C)(CN)CCCC21C (stereo not drawn),-7.6,8.8,4.0,0.475*,-1.3
CCCCCCCC[n+]1cccc2c3ccccc3ccc21,9.1,7.3,3.4,0.476*,1.8
CCC[C@@H](CN1CCC[C@H]1CN1C(N)=NC[C@@H]1Cc1ccccc1)N1C[C@@H](Cc2ccccc2)N(CCc2ccc(Cl)c(Cl)c2)C1=N,2.5,4.2,2.4,/,3.1
N/C(=N\N=Cc1ccc(F)cc1)NN=Cc1ccc(F)cc1,/,/,/,0.417*,/
CCOC1OC(C(=O)Nc2ccccc2)=CC(c2ccc3c(c2)OCO3)C1CCCO (stereo not drawn),/,/,/,0.681,/
COC(=O)[C@@]1(Cc2ccc(F)cc2)C2c3cc(C(=O)N4CCCC4)n(Cc4ccc(C(F)(F)F)nc4)c3CC2CN1C(=O)c1ccccc1 (stereo partly drawn),/,/,/,0.736,/
C#CCOCCOCCOCCNc1nc(N2CCN(C(=O)C(CCCCN)n3cc(C(N)CC(C)C)nn3)CC2)nc(N2CCN(C(=O)C(Cc3ccc(O)cc3)n3cc(C(N)CC(C)C)nn3)CC2)n1 (stereo not drawn),/,/,/,0.664,/
COC(=O)C1=C(C(=O)OC)C2Nc3ccccc3[C@@]23CC(C(=O)OC)N(C(=O)CC(C)C)C3=N1 (stereo partly drawn),/,/,/,0.64,/
C=C(C)C(=O)Nc1cccc(C2=NOC3(C2)CC(C(N)=O)N(C(=O)CC(c2ccccc2)c2ccccc2)C3)c1 (stereo not drawn),/,/,/,0.68,/
SMILES,Tat export inh,phage Ecoli inh,AddAB inh,E coli growth-1,E coli growth-2
O=C(Nc1ccc(F)c(Cl)c1)Nc1ccc(Cl)cn1,-0.2,3.7,-1.0,0.719,-0.8
COc1cc(CCN2C(=O)NC(CCc3ccccc3)C(C(C)=O)=C2C)cc(OC)c1OC (stereo not drawn),/,/,/,0.711,/
O=[N+]([O-])c1ccc(C=NNC(=S)Nc2ccccc2C(F)(F)F)o1,/,/,/,0.49*,/
CC[n+]1c(/C=C/c2ccc(N(C)C)cc2)ccc2ccccc21,-369.9,3.9,4.3,0.469*,1.7
O=C(COc1c(Br)cc(Br)c2cccnc12)N1CCc2ccccc2C1,2.8,/,-3.4,0.439*,-8.6
O=C(CC1CCCC1)NNC(=O)c1ccccc1O,/,0.1,/,/,/
CC1c2cccc(O)c2C(O)=C2C(=O)[C@]3(O)C(O)=C(C(N)=O)C(=O)C(N(C)C)C3C(O)C21 (stereo partly drawn),/,/,/,0.0645*,/
Cc1ccc(NCCN(C)C)c2c(=O)c3cc(O)ccc3sc12,-8.8,1.2,/,/,/
S=C(NCCCc1ccccc1)Nc1ccccc1,-5.2,-0.9,/,0.683,/
CCCOc1ccc(C(=O)NNC(=S)NC(C)=O)cc1,-19.2,6.8,3.7,0.273*,-7.1
CCc1ccc2c(COC(=O)C3CC(=O)N(CCc4ccccc4)C3)cc(=O)oc2c1 (stereo not drawn),62.9*,1.5,/,0.682,/
O=C(Nc1cccc(Cl)c1)c1cccc(Oc2ccc([N+](=O)[O-])cc2Cl)c1,-1.8,3.7,2.4,0.718,1.6
CCCCCCn1c2c(c(=N)c3c1CCC3)CCC2,-9.6,3.1,1.6,0.604,0.6
Cc1ccc2c(c1)COc1c3ccc(C(=O)NC(CO)C(C)C)cc3nn1-2 (stereo not drawn),/,/,/,0.686,/
CCOc1ccc(C2Nc3cccc4cccc(c34)N2)cc1OC,-2.3,2.6,1.8,0.555*,1.7
Cc1ccc(/C=N/NC(=O)CSc2nnc(-c3ccc(Cl)cc3)n2-c2ccc(Cl)cc2)o1,-0.7,10.7,7.4,/,13.4*
Oc1c(CN2CCN(c3ccccn3)CC2)cc(Cl)c2cccnc12,2.6,/,2.3,0.534*,0.5
COc1cccc(C=Nn2cnc3cc(C)c(C)cc32)c1OC,/,/,/,0.687,/
Oc1ccc(-c2nc(-c3ccc(F)cc3)c(-c3ccncc3)[nH]2)cc1,-13.0,3.3,0.1,0.318*,1.0
NC(N)=NCCCC(NC(=O)OCc1ccccc1)C(=O)O (stereo not drawn),/,/,/,0.666,/
CCc1ccc(C(C)NC(=S)NC2CCCCC2)cc1 (stereo not drawn),10.0,/,/,0.698,/
C#Cc1ccc(C2C=C(C(=O)NCc3nc4ccccc4[nH]3)OC(OCC)C2CCCO)cc1 (stereo not drawn),/,/,/,0.682,/
CC(=O)NS(=O)(=O)c1ccc(N)cc1,11.7,5.7,-1.9,0.702,10.2*!
CCOc1ccccc1C=Nn1c(C2CCCCC2)n[nH]c1=S,/,/,/,0.67,/
NC(CO)C(=O)NNCc1ccc(O)c(O)c1O (stereo not drawn),1.8,6.7,9.8,/,12.9*
SMILES,Tat export inh,phage Ecoli inh,AddAB inh,E coli growth-1,E coli growth-2
O=C(CNC(=O)c1ccccc1)NN=Cc1ccc([N+](=O)[O-])o1,/,/,/,0.58,/
CN1CCC(NCCC(c2ccc(F)cc2)c2ccc(Cl)cc2)CC1 (stereo not drawn),3.2,1.2,/,0.514*,/
CN(C)c1ccc(C=c2c3ccccc3n3c2cc(-c2ccc(Cl)cc2)[n+]3C)cc1,i,-1.3,/,/,/
O=S1(=O)CCC(NC(=S)SCCOc2ccccc2)C1 (stereo not drawn),-31.5,3.6,-0.6,0.489*,0.5
CC1CN(C(C)CO)C(=O)c2cccc(N(C)C)c2OC1CN(C)C(=O)NC1CCCCC1 (stereo not drawn),/,/,/,0.689,/
C#CCOCCOCCOCCNc1nc(N2CCN(C(=O)C(CCCCN)n3cc(C(N)C(C)CC)nn3)CC2)nc(N2CCN(C(=O)C(C(C)CC)n3cc(C(N)CC(C)C)nn3)CC2)n1 (stereo not drawn),/,/,/,0.66,/
CC(NC(=O)c1[nH]cnc1C(=O)Nc1ccc(CNC(=O)OC(C)(C)C)cc1)C(=O)OC(C)(C)C (stereo not drawn),/,/,/,0.7,/
